FBW7 activator: FBW7 E3 ligase activators, primary screen, biochemical, AlphaScreen, human; AlphaScreen FBW7–phospho-cyclin E peptide binding, activator screen; normalized activity (activation), % at 26.1 µM; F-box/WD repeat-containing protein 7 (Homo sapiens), Q969H0; AID 1259310, 2017; actives 0.13% (n = 650,000); in the data active means normalized activity above about 1.9%;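 further: purified mutant Fbw7 with reduced substrate affinity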
TEAD-YAP block: TEAD-YAP interaction inhibition, primary screen, TEAD-YAP interaction inhibitor project, luminescence, HEK-TIYL cells; TEAD-Gal4/YAP UAS-luciferase luminescence; inhibition, % at 9.12 µM; actives 1.4% (n = 640,000); AID 1259422, 2018; in the data active means inhibition above about 32%;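 further: 0% = median of test compound wells and 100% = reference inhibitor wells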
MITF primary: MITF inhibitors, primary screen, biochemical, AlphaScreen, human; AID 1259374, 2018; AlphaScreen MITF homodimerization, bead proximity signal; inhibition, % at 2.6 µM; actives 0.91% (n = 650,000); in the data active means inhibition above about 50%;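 further: 0% = vehicle wells with protein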
Target sequence (O75030 whole entry, looked up): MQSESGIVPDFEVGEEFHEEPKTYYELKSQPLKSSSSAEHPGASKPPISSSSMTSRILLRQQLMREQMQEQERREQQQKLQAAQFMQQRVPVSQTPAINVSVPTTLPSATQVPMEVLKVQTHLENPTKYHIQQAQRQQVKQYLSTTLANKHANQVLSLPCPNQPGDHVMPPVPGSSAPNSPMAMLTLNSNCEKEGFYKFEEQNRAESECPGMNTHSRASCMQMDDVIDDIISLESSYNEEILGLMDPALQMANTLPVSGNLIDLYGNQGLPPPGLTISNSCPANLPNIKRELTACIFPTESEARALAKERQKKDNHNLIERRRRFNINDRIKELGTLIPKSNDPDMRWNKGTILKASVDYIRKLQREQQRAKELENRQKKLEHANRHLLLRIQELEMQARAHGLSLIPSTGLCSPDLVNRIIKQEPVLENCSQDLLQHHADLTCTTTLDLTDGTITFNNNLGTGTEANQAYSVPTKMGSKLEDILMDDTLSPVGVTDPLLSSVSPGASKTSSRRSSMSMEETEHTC
GPR151 activ: activators of human GPR151, primary screen, cell-based, PathHunter beta-arrestin, luminescence | G-protein coupled receptor 151 (Homo sapiens), Q8TDV0 | PathHunter beta-arrestin GPR151 cells | activation, % at 11.2 µM | actives 1% (n = 650,000) | AID 1508602, 2020; in the data active means activation above about 4.9%;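 further: 0% = median of compound wells and 100% = cells with positive control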
* hit, by the source's call. An excerpt weighted towards active compounds, which were near 3.5% of everything screened.

SMILES | FBW7 activator | TEAD-YAP block | MITF primary | GPR151 activ
O=C(N/N=C/c1cccc(O)c1)c1n[nH]c2c1CCC2 | 0 | 46* | 11 | -6
COc1cccc(C2C(C#N)=C(N)N(N(C)C)C3=C2C(=O)CC(c2ccccc2)C3)c1OC (stereo not drawn) | 0 | 55* | 21 | -2
COc1cc(C(=O)Nc2cccnc2)ccc1OCc1c(Cl)cccc1Cl | 0 | 39* | 7 | 2
COc1cc(/C=N/Nc2ncnc3nc[nH]c23)cc(OC)c1OC | 0 | -7 | 1 | -1
COc1ccc(SCC(=O)Nc2c3c(nn2C)CCC3)cc1 | 0 | 38* | 10 | 1
Cc1cnc(NC(=O)c2ccc(Cn3ccnc3)cc2)s1 | 0 | 61* | 0 | -1
O=C1CC(C(=O)N2CCC(Oc3ccc(C(=O)NCCc4ccccc4)cc3)CC2)CN1 (stereo not drawn) | 0 | 80* | 10 | 0
Cc1ccc(C#N)c(SCC(=O)Nc2ccccc2C(=O)O)n1 | 0 | 33* | -13 | -2
COc1ccc(-c2nnc3ccc(SCC(=O)NCCc4ccccc4)nn23)cc1 | 0 | -4 | -8 | -1
CCOCCCNC(=O)/C(C#N)=C/c1c(Oc2ccc(C)cc2)nc2c(C)cccn2c1=O | 0 | 19 | 10 | 0
COc1ccc(Nc2cc(N3CCCCC3C)c3noc4c3c2C(=O)c2ccccc2-4)cc1 (stereo not drawn) | -1 | 25 | 51* | -2
COc1ccc(OC)c(/C=C2\C(=O)ON=C2c2ccccc2)c1 | 0 | -8 | 77* | 0
COc1cccc(C2(CC(=O)N3CCN(C)C(C)C3)CC(=O)N(CCN(C)C)C2=O)c1 (stereo not drawn) | 0 | 5 | 6 | 1
COc1ccc2[nH]c(C)cc(=O)c2c1 | 0 | 11 | 12 | 1
O=C(CC(NCc1cccnc1)C(=O)O)c1ccc(C2CCCCC2)cc1 (stereo not drawn) | 0 | -1 | 9 | 0
Cc1ccc(CNC(=O)c2cnc3c(c(C)nn3-c3ccc(F)cc3)c2Cl)cc1 | 0 | 1 | -15 | 0
Cc1cc(NC(=S)N(Cc2ccccc2)Cc2cccs2)ccc1Cl | 0 | 44* | 9 | 0
Cc1ccc(CCNC(=O)c2cc3c(s2)CS(=O)(=O)C3)cc1 | 0 | 0 | 5 | 0
Cc1ccc(CCC(=O)Nc2ncc(Cc3ccccc3Cl)s2)o1 | 0 | 56* | -5 | 0
COc1ccc(OC)c(C2C(C#N)=C(N)N(N(C)C)C3=C2C(=O)CC(c2ccccc2)C3)c1 (stereo not drawn) | 0 | 57* | 6 | -1
COc1ccc(-c2nnc(N)o2)cc1OC | 0 | 3 | 3 | 0
COCCCNC(=O)/C(C#N)=C/c1cn(Cc2cccc(F)c2)c2ccccc12 | 0 | 35* | 13 | 0
Cc1cc(C)nc(/N=C(\N)Nc2ccc(Oc3ccccc3)cc2)n1 | 0 | 32* | 3 | 0
O=C1Nc2ccccc2/C1=C/C=C/c1ccco1 | 0 | -66 | 8 | 1
CC(=O)N1CCc2c(sc(NC(=O)c3ccccc3Cl)c2C#N)C1 | 0 | 11 | -8 | 3
SMILES | FBW7 activator | TEAD-YAP block | MITF primary | GPR151 activ
COc1cc(OC)c(/C=N/NC(=O)C(C)Nc2ccccc2OC)cc1Br (stereo not drawn) | 0 | 4 | -4 | 2
O=C(Nc1ccncc1)c1cccs1 | 0 | -3 | 7 | -1
CCCOc1ccc(/C=C/C(=O)Nc2ccccc2C(=O)OCC)cc1OC | 0 | -4 | -26 | -1
CN1CCN(C(c2cccs2)c2ccc3cccnc3c2O)CC1 (stereo not drawn) | 0 | 88* | 9 | -1
Oc1cccc(/C=N/NC(=S)Nc2cccnc2)c1O | -1 | 40* | 112* | -2
Cc1c(Cl)cccc1NC(=O)c1cc(S(=O)(=O)NCc2ccco2)ccc1F | 2.0* | 3 | 15 | -7
CC(C)(C)c1ccc(-c2nc3cc(NC(=O)c4ccc(-c5cccc([N+](=O)[O-])c5)o4)ccc3o2)cc1 | 0 | 34* | -13 | 1
COCC1CCCN(CC(=O)Nc2ccc(C)c(C)c2)C1 (stereo not drawn) | 0 | -7 | 42 | 0
CCCC(=O)N1CCC(O)(c2cccc(F)c2)CC1 | 0 | 5 | 19 | -1
COc1cc(/C=N/NC(=O)c2n[nH]c3c2CCCC3)ccc1O | 0 | 36* | 10 | -1
O=[N+]([O-])c1cc2c(cc1C=Nc1ccc(O)cc1)OCO2 | 0 | 7 | 53* | -2
Cc1cc(C)c(NC(=O)c2cc(S(=O)(=O)NCc3ccccc3Cl)ccc2F)c(C)c1 | 0 | -7 | 1 | -1
CC(=O)N1CCc2c(sc(NC(=O)/C=C/c3cccs3)c2C(N)=O)C1 | 0 | 41* | 10 | -1
COc1ccc(S(=O)(=O)N2CCCc3ccccc32)cc1 | 0 | 58* | -8 | 0
CC1(C)CC(N2CCCC2)=CC(=[N+]2CCCCC2)C1 | 0 | 70* | 20 | 0
CCOC(=O)N1CCc2c(sc3ncn(CC(=O)c4ccccc4)c(=O)c23)C1 | 1 | 49* | 4 | 0
Cc1ccccc1OCC(=O)Nc1ncc(Cc2ccc(F)cc2)s1 | 0 | 51* | -6 | -1
Cc1cc(=O)oc2cc(OS(=O)(=O)c3ccccc3)ccc12 | 0 | -32 | 9 | 1
N#CC1=C(N)OC2=C(C(=O)CC(c3ccccc3)C2)C1c1c(Cl)cccc1[N+](=O)[O-] (stereo not drawn) | 1 | 41* | 12 | -1
CN(CCc1ccccn1)Cc1cc2c(cc1[N+](=O)[O-])OCO2 | 0 | -9 | 8 | 1
Cc1cc(N/N=C/c2ccc(O)cc2O)nc(-c2ccccc2O)n1 | 0 | 43* | 3 | -1
c1cncc(-c2cc(NCCCn3ccnc3)nc(-c3ccncc3)n2)c1 | -1 | 11 | 32 | -1
O=CC12c3ccccc3C(c3ccccc31)C1C(=O)N(c3ccc(Cl)cc3)C(=O)C12 (stereo not drawn) | 0 | 44* | 0 | 0
CCC(=O)Nc1ccc2nn(-c3ccccc3)nc2c1 | 0 | 37* | 0 | -2
O=C(Nc1nc(-c2cccc3ccccc23)cs1)c1cc([N+](=O)[O-])ccc1Cl | 0 | 44* | -2 | 0
Cc1ccccc1OCC(=O)NCc1ccccn1 | 0 | 1 | 6 | 1
CN(Cc1ccccc1)c1ncnc(N)c1[N+](=O)[O-] | 0 | 0 | 4 | -1
Cc1cccc(-c2c(C#N)cnc3cc(C)nn23)c1 | 0 | 33* | -7 | 0
CCN1CCN(c2ncc(-c3ccccc3)cc2C=O)CC1 | 0 | 36* | -2 | 2
